Assay results from PubChem BioAssay (NCATS).
Inconclusive results are not listed. Activity calls are given as the source filed them. Unless noted, calls follow the shape of the dose curve; as a rule, active = well fitted curve in the direction sought with a large enough effect; inconclusive = small, poorly fitted or top-dose-only effect, or another doubt; inactive = no such curve, though single readings can be large; an effect the other way counts as inactive or inconclusive.

Columns and labels:
[1] = target: Mitogen-activated protein kinase 10 (Mus musculus) (UniProt Q61831); assay: JNK3 AlphaScreen Assay (AID 530; active = well fitted curve in either direction with a large enough effect, not every such curve was filed as active;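 also: kinase came from lysate of stimulated human HepG2 cells; signal reports phosphorylation of biotinylated GST-cJun 1-79 at Ser73 with 10 µM ATP; series mostly up to about 57 µM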)
Procedure, shortened: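 Pre-activated (IL-1β/TNFα) JNK3 in HepG2 lysates phosphorylates biotin-GST-cJun(1-79), 10 uM ATP; anti-phospho-cJun(Ser73) AlphaScreen read at room temperature, pH 7.6 Tris buffer. Compounds pre-incubated 15 min as titrations.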

[2] = target: Cytochrome P450 3A4 (Homo sapiens) (UniProt P08684); assay: qHTS Assay for Activators of Cytochrome P450 3A4 (AID 885); also: nearly all actives have a fitted effect of over 65% in size
Chain of Cytochrome P450 3A4 (Homo sapiens) (P08684 whole entry, looked up): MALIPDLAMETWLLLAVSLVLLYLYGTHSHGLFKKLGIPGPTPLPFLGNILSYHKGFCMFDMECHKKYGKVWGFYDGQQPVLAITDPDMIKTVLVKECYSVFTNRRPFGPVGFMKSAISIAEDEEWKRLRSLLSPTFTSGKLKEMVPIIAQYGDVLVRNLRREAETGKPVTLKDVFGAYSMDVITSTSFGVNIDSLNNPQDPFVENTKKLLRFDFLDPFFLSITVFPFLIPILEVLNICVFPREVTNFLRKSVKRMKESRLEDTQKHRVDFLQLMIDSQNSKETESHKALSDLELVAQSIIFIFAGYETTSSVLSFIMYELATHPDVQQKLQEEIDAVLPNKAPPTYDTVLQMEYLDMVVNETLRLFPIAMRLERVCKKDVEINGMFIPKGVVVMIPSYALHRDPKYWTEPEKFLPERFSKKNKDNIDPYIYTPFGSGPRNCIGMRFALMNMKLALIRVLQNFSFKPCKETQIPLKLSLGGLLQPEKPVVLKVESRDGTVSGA
Procedure, shortened: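 Signal was normalized against complete inhibition by 57 uM ketoconazole. The reaction used 20nM CYP3A4 with 25uM Luciferin-PPXE, 10-min compound preincubation and a 60-min NADPH-supported step at RT.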

[3] = target: Calcium and integrin-binding protein 1 (Homo sapiens) (UniProt Q99828); assay: Primary qHTS for Identification of Calcium Integrin Binding Protein 1 (CIB1) Competitor (AID 1508620);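 also: GST tagged CIB1 binding a fluorescein labelled alphaIIb integrin peptide tracer; top concentration of the series differs between compounds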
Chain of Calcium and integrin-binding protein 1 (Homo sapiens) (Q99828 whole entry, looked up): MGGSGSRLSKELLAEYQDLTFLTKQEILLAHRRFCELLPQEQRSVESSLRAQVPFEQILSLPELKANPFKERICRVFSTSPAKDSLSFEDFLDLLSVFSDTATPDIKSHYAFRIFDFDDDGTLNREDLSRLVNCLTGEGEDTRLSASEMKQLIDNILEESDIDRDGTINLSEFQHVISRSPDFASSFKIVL
Procedure, shortened: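 Fluorescence polarization competition: GST-tagged CIB1 (1 uM final) preincubated with compound 15 min at room temperature, then FITC-labelled alphaIIb peptide (100 nM final) added. After 15 min at room temperature, polarization read at Ex 480/Em 540.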

Measured: Potency

CCCn1c(-c2ccc(F)cc2)nc2c(NCCN3CCCCC3)nc(C)nc21
inactive: all assays above

CCCn1c(-c2ccc(F)cc2)nc2c(NCCN(CC)CC)nc(C)nc21
inactive: all assays above

CCCCNc1nc(C)nc2c1nc(-c1ccccc1)n2CCCN(CC)CC
inactive: all assays above

CCCn1c(-c2ccc(F)cc2)nc2c(N(C)CCN(C)C)nc(C)nc21
inactive: all assays above

Cc1nc(N2CCOCC2)c2nc(-c3ccccc3)n(C(C)CN(C)C)c2n1 (centres undefined)
inactive: all assays above

CCCn1c(-c2ccc(F)cc2)nc2c(N3CCN(C)CC3)nc(C)nc21
inactive: all assays above

Cc1nc(Nc2ccccc2)c2nc(-c3ccccc3)n(CCCN3CCCCC3C)c2n1 (centres undefined)
inactive: all assays above

CCCn1c(-c2ccc(F)cc2)nc2c(NC(C)CN(C)C)nc(C)nc21 (centres undefined)
inactive: all assays above

CCN(CC)CCCC(C)n1c(-c2ccccc2)nc2c(NCCOC)nc(C)nc21 (centres undefined)
inactive: all assays above

CCCn1c(-c2ccc(F)cc2)nc2c(NCCCCN(C)C)nc(C)nc21
inactive: all assays above

CCCn1c(C)nc2c(N(CCN(C)C)Cc3ccccc3)nc(C)nc21
inactive: all assays above

CCCn1c(-c2ccc(F)cc2)nc2c(NCCN(C(C)C)C(C)C)nc(C)nc21
inactive: all assays above

CCN(CC)CCCCn1c(-c2ccccc2)nc2c(NC3CCCCC3)nc(C)nc21
inactive: all assays above

CCCn1c(-c2ccc(F)cc2)nc2c(NC3CC4CCC(C3)N4C)nc(C)nc21 (centres undefined)
inactive: all assays above

CCN(CC)CCCn1c(-c2ccccc2)nc2c(NCc3ccccc3)nc(C)nc21
inactive: all assays above

CCCn1c(-c2ccc(F)cc2)nc2c(NCCCN(CCO)CCO)nc(C)nc21
inactive: all assays above

CCCCNc1nc(C)nc2c1nc(-c1ccccc1)n2CC1CCCN1CC (centres undefined)
inactive: all assays above

CCCn1c(C)nc2c(N(CCOC)CCOC)nc(C)nc21
inactive: all assays above

COCCNc1nc(C)nc2c1nc(-c1ccccc1)n2CCN1CCCC1
inactive: all assays above

Cc1nc(NC2CCCCC2)c2nc(-c3ccccc3)n(CCCN(C)C)c2n1
inactive: all assays above

CCCn1c(-c2ccc(F)cc2)nc2c(NCCCN(CC)CC)nc(C)nc21
inactive: all assays above

Cc1nc(N2CCOCC2)c2nc(-c3ccccc3)n(CCN3CCOCC3)c2n1
inactive: all assays above

COCCN(CCOC)c1nc(C)nc2c1nc(-c1ccccc1)n2CCCN(C)C
inactive: all assays above

CCN(CC)CCCCn1c(-c2ccccc2)nc2c(N3CCOCC3)nc(C)nc21
inactive: all assays above

CCN(CC)CCCn1c(-c2ccccc2)nc2c(N(CCOC)CCOC)nc(C)nc21
inactive: all assays above

CCCn1c(-c2ccc(F)cc2)nc2c(NCC3CCN(C)CC3)nc(C)nc21
inactive: all assays above

COCCN(CCOC)c1nc(C)nc2c1nc(-c1ccccc1)n2CCN1CCOCC1
inactive: all assays above

Cc1nc(N2CCOCC2)c2nc(-c3ccccc3)n(CC(C)(C)CN(C)C)c2n1
inactive: all assays above

CCN1CCCC1Cn1c(-c2ccccc2)nc2c(N3CCOCC3)nc(C)nc21 (centres undefined)
inactive: all assays above

CCCn1c(C)nc2c(N3CCCN(Cc4ccccc4)CC3)nc(C)nc21
inactive: all assays above

Cc1nc(N2CCOCC2)c2nc(-c3ccccc3)n(CCCN3CCCCC3C)c2n1 (centres undefined)
inactive: all assays above

CCN1CCCC1Cn1c(-c2ccccc2)nc2c(NCCOC)nc(C)nc21 (centres undefined)
inactive: all assays above

COCCN(CCOC)c1nc(C)nc2c1nc(-c1ccccc1)n2CC1CCN(C)CC1
inactive: all assays above
